# This is a sample that favours compounds with a hit; in the whole collection about 7.5% have one here.
# NPC1 prom act – qHTS Assay for NPC1 Promoter Activators; 320,000 compounds, 2.4% hits; AID 485313, 2010; Huh7 NPC1 promoter luciferase reporter, 24 h; Potency, µM (doses to about 9.22 µM), for inactives: at the top dose activation, usual class: activators; further: % of control where 0% means no effect; nearly all actives have a fitted effect of over 60% in size
#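 Cells: Huh7 expressing luciferase under the NPC1 promoter, 1500/well. Seeded 2 h, compound added, incubated 24 h at 37 °C. Luciferase reagent, 10 min ambient, then luminescence.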
# SMN2 splice enh – qHTS Assay for Enhancers of SMN2 Splice Variant Expression. 210,000 compounds, 2.8% hits. HEK293 SMN2-luciferase splicing reporter, luminescence, 30-36 h. Potency, µM (top dose mostly 46.1 µM), without a hit: at the top dose activity change, positive = activation, actives largely listed as activators; further: % of control where 0% means no effect; nearly all actives have a fitted effect of over 55% in size
#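 HEK293 cells carry an SMN2 minigene-luciferase reporter in which exon 7 inclusion puts luciferase in frame. Cells were seeded at 2000 cells/well, attached for 10-12 hours, then exposed to compounds for 30-36 hours at 37C before ONE-Glo luminescence.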
# FLuc modulator – qHTS profiling assay for firefly luciferase inhibitor/activator using purifed enzyme and Km concentrations of substrates (counterscreen for miR-21 project); purified FLuc, Km substrates, luminescence inhibition; Potency, µM (highest dose often 57.5 µM), for the others: at the highest dose activity change, negative = inhibition, most hits filed as inhibitors; AID 588342, 2011; Luciferin 4-monooxygenase (Photinus pyralis), P08659; 360,000 compounds, 6.9% hits;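 further: plate controls were vehicle for no effect and reference inhibitor for full effect; nearly all actives have a fitted effect of over 55% in size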
# Target sequence (P08659 whole entry, looked up): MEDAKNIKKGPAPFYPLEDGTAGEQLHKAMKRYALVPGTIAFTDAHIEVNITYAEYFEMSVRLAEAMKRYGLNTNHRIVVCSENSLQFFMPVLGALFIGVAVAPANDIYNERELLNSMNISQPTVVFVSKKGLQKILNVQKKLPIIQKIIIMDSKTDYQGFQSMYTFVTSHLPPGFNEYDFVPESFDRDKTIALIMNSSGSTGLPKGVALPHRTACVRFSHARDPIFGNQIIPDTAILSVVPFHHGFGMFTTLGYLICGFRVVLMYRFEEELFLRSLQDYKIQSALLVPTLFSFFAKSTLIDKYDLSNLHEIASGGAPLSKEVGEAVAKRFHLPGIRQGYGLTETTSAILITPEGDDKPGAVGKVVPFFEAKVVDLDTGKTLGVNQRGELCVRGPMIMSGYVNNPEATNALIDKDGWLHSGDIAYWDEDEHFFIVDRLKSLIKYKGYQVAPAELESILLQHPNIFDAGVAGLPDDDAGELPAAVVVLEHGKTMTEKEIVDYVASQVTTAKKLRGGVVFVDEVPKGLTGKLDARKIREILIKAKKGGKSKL
#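 Purified P. pyralis luciferase, 10 nM final, with Km-level 10 uM D-luciferin and 10 uM ATP in 50 mM Tris acetate pH 7.5, 10 mM Mg acetate, 0.01% Tween-20, 0.05% BSA; 6-point qHTS titration about 60 µM downward; luminescence read.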
# ELG1 genotox – qHTS screen for small molecules that induce genotoxicity in human embryonic kidney (HEK293T) cells expressing luciferase-tagged ELG1; Potency, µM (highest dose often 46 µM), inactives show at the top dose activity change, positive = activation, hits mostly activators; AID 504466, 2011; 330,000 compounds, 1.3% hits; HEK293T ELG1-luciferase reporter, luminescence, 16 h; further: % of control where 0% means no effect; nearly all actives have a fitted effect of over 60% in size
#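 Luminescence read-out: rising ELG1-luciferase signal, reflecting elevated ELG1 protein under genetic stress, flags genotoxic compounds. Cells were treated for 16 hr at 37 °C before ONE-Glo detection.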
# KinaseGlo FLuc – Counterscreen for Luciferase (Kinase-Glo TM) Inhibition. Luciferin 4-monooxygenase (Photuris pensylvanica), Q27757. AID 1379, 2008. Potency, µM (top dose mostly 38.3 µM), for inactives: at the top dose activity change, negative = inhibition, hits mostly inhibitors. 200,000 compounds, 0.28% hits. Kinase-Glo luciferase, ATP luminescence, 8 min; further: on the % scale 0 is the no-effect control and ±100 the full control effect; nearly all actives have a fitted effect of over 60% in size
#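 Compound is pinned into ATP-containing buffer (10 uM ATP, imidazole pH 7.2, 7 mM MgCl2). Kinase-Glo luciferase reagent is then added. Light output is recorded following an 8-min room-temperature incubation.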
# Rab9 promoter act – qHTS Assay for Rab9 Promoter Activators; Huh7 Rab9 promoter-luciferase reporter, luminescence, 24 h; Potency, µM (doses to about 9.22 µM), for the others: at the top dose activation, negative = inhibition, usual class: activators; 320,000 compounds, 2.8% hits; AID 485297, 2010; further: % of control where 0% means no effect; nearly all actives have a fitted effect of over 60% in size
#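 Quantitative HTS format; Huh7 Rab9-luciferase reporter cells (1500/well) receive compound 2 h post-plating, incubate 24 h at 37 °C, then get luciferase reagent for 10 min before luminescence reading.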
# * = called active by the depositor; ? = inconclusive; . = not tested or not shown; [ ] = another dose, or the depositor's remark. The call rests on the fitted dose curve; in most records, active means well fitted curve in the direction sought with a large enough effect; inconclusive means small, poorly fitted or top-dose-only effect, or another doubt; inactive means no such curve, though single readings can be large; an effect the other way counts as inactive or inconclusive. Potency means the concentration at half of the fitted maximal effect.
SMILES,NPC1 prom act,SMN2 splice enh,FLuc modulator,ELG1 genotox,KinaseGlo FLuc,Rab9 promoter act
Brc1ccccc1-c1nc2c3ccccc3ncn2n1,?,.,?,13%,.,3.2µM*
COc1ccc2nc(NC(=O)CSc3cn[nH]n3)sc2c1,?,.,6.7µM*,?,.,4µM*
O=C(CC(=O)c1ccccc1)Nc1cccnc1Cl,?,13µM*,12µM*,?,-6%,?
O=C(Nc1nc2ccccc2c(=O)s1)c1ccco1,-2%,.,15µM*,0%,.,-13%
CCN(CC)C(=O)Oc1ccc2c(=O)c(-c3ccccc3)coc2c1,1.6µM*,?,6µM*,?,-13%,3.5µM*
CCCC(=O)Nc1ccc2nn(-c3ccc(OC)cc3)nc2c1,?,.,5.4µM*,?,.,2µM*
N#C/C(=C\c1cc(Br)c(O)c(Br)c1)c1nc2ccccc2c(=O)[nH]1,.,-7%,15µM*,.,.,.
C=CCNc1nc(C(=O)OCC(=O)Nc2ccccc2C(F)(F)F)cs1,2%,.,1%,2%,.,2%
O=C(O)Cn1cc(/C=c2/sc3nc4ccccc4n3c2=O)c2ccccc21,-1%,17%,11µM*,0%,0%,-3%
CCSc1nnc(NC(=O)c2cccnc2)s1,?,?,?,?,-2%,29%
CC(C)C[C@@H](C(=O)NCc1ccco1)N1C(=O)N2CCc3c([nH]c4ccccc34)[C@@]2(C)C1=O,-3%,.,1%,-6%,.,-3%
Cc1nn(-c2ccc3ccccc3c2)c(=O)c2ccccc12,2%,.,12µM*,?,-9%,?
C=CCn1c(O)c(N=NC(=O)c2ccc3c(c2)OCO3)c2ccccc21,?,-8%,3µM*,5%,-4%,?
O=C(c1cc2cc(F)ccc2[nH]1)N1CCCC(Nc2ccc(F)cc2)C1 (stereo not drawn),2%,.,3%,0%,.,9%
CCC1C(=O)n2nc(-c3ccccc3)cc2N=C1C (stereo not drawn),?,13µM*,13µM*,?,-9%,2.8µM*
CS(=O)(=O)CCC(C(=O)OCc1ccc(Cl)cc1)N1C(=O)c2ccccc2C1=O (stereo not drawn),1%,1%[1.84 µM],11%,0%,0%,-7%
CC(=O)c1cccc(NC(=O)c2onc(C)c2Cl)c1,21%,9%,-5%,15%,-3%,10%
Nc1nc2c(nc(Br)n2C2OC3COP(=O)(O)O[C@@H]3C2O)c(=O)[nH]1 (stereo partly drawn),-4%[46.1 µM],.,.,.,.,2%[46.1 µM]
CCOC(=O)c1[nH]c(C=O)c(C(=O)OCC)c1C,-2%,.,6%,-8%,-3%,-4%
O=C(COc1ccc2ccccc2c1)Nc1ccccc1C(=O)O,18%,.,17µM*,14%,.,25%
CCCCNC(=O)O[C@@H]1C[C@H]2CCC(=O)N3CC[C@@H](C1)[C@@H]23,1%,.,0%,3%,.,-1%
c1ccc2oc(-c3csc(N4CCOCC4)n3)cc2c1,1.3µM*,3.2µM*,0.76µM*,?,0%,0.5µM*
O=C(CCN1C(=O)c2ccccc2C1=O)C1=NN[C@@H]2C(=O)N(c3ccc4c(c3)OCO4)C(=O)[C@H]12,-2%,.,-4%,3%,.,-4%
COc1ccc(OCCSc2nc3nc(C)cc(C)n3n2)cc1,-2%,-3%,-7%,2%,-2%,-3%
CC(C)(C)NC(=S)Nc1ccc(Br)cc1,6%,-22%,19µM*,2%,-1%,15%
SMILES,NPC1 prom act,SMN2 splice enh,FLuc modulator,ELG1 genotox,KinaseGlo FLuc,Rab9 promoter act
Cc1ccc(S(=O)(=O)N2[C@@H](c3cccc(Cl)c3)C(C(=O)O)=CC[C@H]2c2cccs2)cc1,-1%,.,-1%,-1%,.,-6%
CC(=O)Nc1c(O)nc(SCC(=O)Nc2cccc(C)c2)[nH]c1=O,-2%,4%,-1%,2%,-4%,1%
COc1cccc(CNC(=O)c2c(O)nc3ccccn3c2=O)c1,.,-1%,-1%,.,.,.
CCOC(=O)CSc1n[nH]c(NC(C)=O)n1,2%,.,0%,2%,.,2%
COc1ccc(/C(O)=C2/C(=O)C(=O)N(c3ncccn3)C2c2ccc(F)cc2)cc1 (stereo not drawn),-8%,.,3%,-1%,.,-1%
COc1ccc(NC(=O)c2cc(S(=O)(=O)NCCC3=CCCCC3)ccc2F)cc1,.,.,3%,.,.,.
O=C(Cn1ccsc1=NC(=O)C(F)(F)F)c1ccccc1,?,?,-12%,15%,4%,2.8µM*
CCc1cccc(NC(=O)c2cnn(-c3ccccc3)c2C)c1,0.89µM*,.,2.1µM*,1.8µM*,.,2.2µM*
OC(CNCc1cccnc1)COc1ccc2ccccc2c1 (stereo not drawn),0%,.,6%,-8%,.,-1%
COc1cccc(C(=O)Nc2nnc(C3CCCO3)s2)c1 (stereo not drawn),2.8µM*,11µM*,15µM*,?,-1%,2.2µM*
O=S(=O)(NCC1CCCO1)c1ccccc1F (stereo not drawn),-1%,.,5%,0%,.,-2%
C/C(=N\Nc1cccc2cccnc12)c1ccc[nH]1,?,11µM*,1.1µM*,4%,-17%,1.4µM*
Nc1nc(-c2ccc([N+](=O)[O-])cc2)cs1,16%,.,-1%,14%,.,29%
COc1ccc(N2CC(NC(=O)c3ccc(Br)o3)CC2=O)cc1 (stereo not drawn),.,.,0%,.,.,.
COc1ccc(C(=O)N2CCc3ccc(NC(=O)c4ccccn4)cc3C2)cc1F,?,.,21µM*,-16%,.,27%
CCOc1ccc(C(=O)NC(C(=O)NCC(c2cccs2)N(C)C)C(C)C)cc1 (stereo not drawn),1%,.,4%,0%,.,-7%
COc1ccccc1OCC(=O)Nc1ccc2c(c1)OCO2,?,.,15µM*,25%,.,21%
Cc1cc(OCC(=O)N(C)Cc2ccccc2)ccc1Cl,?,.,15µM*,14%,.,4.5µM*
COc1ccc(C(=O)O)c(OC)n1,12%,.,-2%,-8%,.,-27%
O=c1oc2ccccc2cc1-c1cn2cccnc2n1,1µM*,4.5µM*,4.3µM*,?,?,0.56µM*
COc1ccc(N=C2C(=Nc3ccc(OC)cc3)N(c3ccc(OC)cc3)C(=S)N2C(=O)c2ccc(OC)cc2)cc1,0%,4%,?,0%,-3%,3%
Cc1cccc(-c2nc(Nc3cccc(O)c3)c3ccccc3n2)c1,0%,.,?,-6%,.,1%
CC(C)(C)c1cccc(OCCCSc2ncccn2)c1,-1%,-20%,?,3%,-3%,4%
COc1ccc(NC(=O)CCN2C(=O)c3ccccc3C2=O)cc1,-5%,.,4%,0%,.,4%
O=c1n(Cc2ccccc2Cl)nc2n1-c1ccccc1SC2,?,.,24µM*,?,.,3.5µM*
O=C(Nc1nnc(-c2cccnc2)s1)c1cccs1,?,.,12µM*,?,.,29%
O=C(NC(=S)Nc1ccc2c(c1)OCO2)c1ccccc1,1.4µM*,20µM*,3.8µM*,?,-7%,1.6µM*
COc1ccc(NC(=O)CCc2nnc3ccc(NCc4ccco4)nn23)cc1OC,1%,.,3%,8%,.,-1%
Cc1ccc(COc2ccc(Br)cc2/C=N/O)cc1,?,10%,13µM*,?,-4%,?
